Experimental data taken from PubChem BioAssay (NCATS).
Inconclusive results are not listed. Active and inactive are the calls of the source. Calls follow the shape of the dose curve; as a rule, active = well fitted inhibition curve with a large enough effect; inconclusive = small, poorly fitted or top-dose-only effect; inactive = flat fitted curve, though single readings scatter.

What follows are compounds tested against Voltage-gated inwardly rectifying potassium channel KCNH2 (Homo sapiens) (UniProt Q12809) (assay: qHTS Assay for Small Molecule Inhibitors of the Human hERG Channel Activity (AID 588834;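 also: lower thallium flux fluorescence means stronger hERG block; nearly all actives have a fitted effect of over 50% in size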; as to activity change, negative = inhibition: top concentration of the series differs between compounds)). Settings: U2OS BacMam hERG, FluxOR thallium flux fluorescence; series mostly up to 46.1 µM; activity change, negative = inhibition: at the top concentration.
Sequence of Voltage-gated inwardly rectifying potassium channel KCNH2 (Homo sapiens) (Q12809 whole entry, looked up): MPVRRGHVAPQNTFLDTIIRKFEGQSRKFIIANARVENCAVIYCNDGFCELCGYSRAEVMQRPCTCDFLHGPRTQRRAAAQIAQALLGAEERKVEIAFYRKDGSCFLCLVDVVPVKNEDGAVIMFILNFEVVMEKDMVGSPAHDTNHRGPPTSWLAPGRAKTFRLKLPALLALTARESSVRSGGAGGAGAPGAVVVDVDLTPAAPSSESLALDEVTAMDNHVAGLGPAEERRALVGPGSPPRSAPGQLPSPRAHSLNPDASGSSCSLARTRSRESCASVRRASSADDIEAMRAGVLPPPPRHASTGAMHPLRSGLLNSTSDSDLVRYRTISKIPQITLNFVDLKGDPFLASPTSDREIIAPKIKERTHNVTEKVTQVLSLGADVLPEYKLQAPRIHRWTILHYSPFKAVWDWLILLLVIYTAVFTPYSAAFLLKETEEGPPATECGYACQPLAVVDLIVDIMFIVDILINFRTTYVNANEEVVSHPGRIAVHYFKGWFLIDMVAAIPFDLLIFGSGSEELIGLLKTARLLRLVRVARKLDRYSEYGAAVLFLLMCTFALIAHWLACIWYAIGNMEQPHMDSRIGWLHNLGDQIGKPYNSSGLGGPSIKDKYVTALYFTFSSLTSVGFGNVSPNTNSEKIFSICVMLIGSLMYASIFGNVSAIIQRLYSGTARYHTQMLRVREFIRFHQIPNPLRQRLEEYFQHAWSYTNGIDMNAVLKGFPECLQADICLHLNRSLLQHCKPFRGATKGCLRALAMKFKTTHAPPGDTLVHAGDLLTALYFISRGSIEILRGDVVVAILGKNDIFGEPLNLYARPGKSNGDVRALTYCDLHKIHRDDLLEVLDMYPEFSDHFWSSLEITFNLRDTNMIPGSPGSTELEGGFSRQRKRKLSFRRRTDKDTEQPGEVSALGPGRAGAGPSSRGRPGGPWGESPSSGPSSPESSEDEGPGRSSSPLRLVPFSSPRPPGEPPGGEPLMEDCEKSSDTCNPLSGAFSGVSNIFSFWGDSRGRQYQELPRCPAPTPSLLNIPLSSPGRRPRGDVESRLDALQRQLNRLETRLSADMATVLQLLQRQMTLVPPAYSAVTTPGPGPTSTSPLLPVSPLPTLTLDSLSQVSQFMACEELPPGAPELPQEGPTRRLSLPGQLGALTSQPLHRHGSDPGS
Outline: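 Concentration-response qHTS measuring drop in thallium-sensitive dye signal. U2OS cells carrying BacMam hERG; compound exposure ~10 min, then stimulation buffer and 2 min read at 1 sec intervals.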
% is scaled to controls: 0 for no effect and ±100 for the full control effect; potency is read from the fitted curve at half-maximal effect.

Row | Structure (SMILES) | activity change, negative = inhibition | Potency
1 | CCOc1ccccc1O[C@H](c1ccccc1)[C@H]1CNCCO1 | -27.6% (inactive) | 
2 | C=CCN1C[C@H](C(=O)N(CCCN(C)C)C(=O)NCC)C[C@@H]2c3cccc4[nH]cc(c34)C[C@H]21 | -15.1% (inactive) | 
3 | C[n+]1ccccc1/C=N/O | 9.74% [at 20.6 µM] (inactive) | 
4 | CCN[C@H]1CN(CCCOC)S(=O)(=O)c2sc(S(N)(=O)=O)cc21 | -1.5% [at 20.6 µM] (inactive) | 
5 | O=C(O)/C=C/c1ccc(Cn2ccnc2)cc1 | 7.74% [at 20.6 µM] (inactive) | 
6 | COCC(=O)Nc1c(I)c(C(=O)NCC(O)CO)c(I)c(C(=O)N(C)CC(O)CO)c1I (centres undefined) | 1.56% [at 20.6 µM] (inactive) | 
7 | COc1ccc2cc(CCC(C)=O)ccc2c1 | -4.4% [at 20.6 µM] (inactive) | 
8 | NS(=O)(=O)c1cc(C2(O)NC(=O)c3ccccc32)ccc1Cl (centres undefined) | -24.1% [at 20.6 µM] (inactive) | 
9 | COC(=O)N/N=C/c1c[n+]([O-])c2ccccc2[n+]1[O-] | 2.23% (inactive) | 
10 | CN1CC(=O)NC1=N | 10.6% (inactive) | 
11 | CC1(C)[C@@H](OC(=O)CCC(=O)O)CC[C@]2(C)[C@H]3C(=O)C=C4[C@@H]5C[C@@](C)(C(=O)O)CC[C@]5(C)CC[C@@]4(C)[C@]3(C)CC[C@@H]12 | -14.5% [at 20.6 µM] (inactive) | 
12 | CN[C@@H]1[C@@H](O)[C@@H](O[C@@H]2[C@H](O)[C@H](O[C@H]3OC(CN)=CC[C@H]3N)[C@@H](N)C[C@H]2N)OCC1(C)O (some centres undefined) | 27.2% (inactive) | 
13 | C/C=C1\[C@H]2C=C(C)C[C@]1(N)c1ccc(=O)[nH]c1C2 | -15.6% (inactive) | 
14 | O=C(O)CNC(=O)c1ccccc1I | -58.1% (inactive) | 
15 | OCCN1C[C@H](O)[C@@H](O)[C@H](O)[C@H]1CO | -0.605% (inactive) | 
16 | NNc1nnc(NN)c2ccccc12 | -0.782% (inactive) | 
17 | CC[C@]12CCCN3CCc4c(n(c5ccccc45)[C@@](O)(C(=O)OC)C1)[C@@H]32 |  | 398 nM (active)
18 | O=S1(=O)OC(c2ccc(O)cc2)(c2ccc(O)cc2)c2ccccc21 | 1.22% (inactive) | 
19 | CC[C@H](C)[C@H](N)C(=O)O | -3.41% (inactive) | 
